# Sfp PPTase inh: qHTS Assay for Inhibitors of Bacillus subtilis Sfp phosphopantetheinyl transferase (PPTase) | hit rate 3.5% among 310,000 | AID 1490, 2009 | Potency, µM, for inactives: largest response in the series, negative = inhibition, actives largely listed as inhibitors | Biochemical Sfp PPTase activity, qHTS | 4'-phosphopantetheinyl transferase ffp (Bacillus subtilis), Q9F4F7;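 note: the enzyme is Sfp with the accession as filed and its product quenches rhodamine fluorescence; 0% = enzyme reaction without inhibitor and -100% = no enzyme wells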
#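 Sfp 15 nM + cpd, 15 min RT; start w/ rhodamine-CoA 5 uM, BHQ-2-YbbR 12.5 uM (final); 50 mM Hepes pH 7.6, 10 mM MgCl2, 0.01% NP-40, 0.01% BSA; read 525/598 nm at 0 and 30 min.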
# KAT2A inh: qHTS Assay for Inhibitors of GCN5L2. hit rate 0.21% among 390,000. AID 504327, 2011. Histone acetyltransferase KAT2A (Homo sapiens), Q92830. Potency, µM (top dose mostly 58.9 µM), inactives show at the highest dose activity change, negative = inhibition, actives largely listed as inhibitors. GCN5L2 HAT assay, ThioGlo1 CoA-SH fluorescence; note: % is set by controls: 0 for no effect and ±100 for the full control effect
# Target sequence (Q92830 whole entry, looked up): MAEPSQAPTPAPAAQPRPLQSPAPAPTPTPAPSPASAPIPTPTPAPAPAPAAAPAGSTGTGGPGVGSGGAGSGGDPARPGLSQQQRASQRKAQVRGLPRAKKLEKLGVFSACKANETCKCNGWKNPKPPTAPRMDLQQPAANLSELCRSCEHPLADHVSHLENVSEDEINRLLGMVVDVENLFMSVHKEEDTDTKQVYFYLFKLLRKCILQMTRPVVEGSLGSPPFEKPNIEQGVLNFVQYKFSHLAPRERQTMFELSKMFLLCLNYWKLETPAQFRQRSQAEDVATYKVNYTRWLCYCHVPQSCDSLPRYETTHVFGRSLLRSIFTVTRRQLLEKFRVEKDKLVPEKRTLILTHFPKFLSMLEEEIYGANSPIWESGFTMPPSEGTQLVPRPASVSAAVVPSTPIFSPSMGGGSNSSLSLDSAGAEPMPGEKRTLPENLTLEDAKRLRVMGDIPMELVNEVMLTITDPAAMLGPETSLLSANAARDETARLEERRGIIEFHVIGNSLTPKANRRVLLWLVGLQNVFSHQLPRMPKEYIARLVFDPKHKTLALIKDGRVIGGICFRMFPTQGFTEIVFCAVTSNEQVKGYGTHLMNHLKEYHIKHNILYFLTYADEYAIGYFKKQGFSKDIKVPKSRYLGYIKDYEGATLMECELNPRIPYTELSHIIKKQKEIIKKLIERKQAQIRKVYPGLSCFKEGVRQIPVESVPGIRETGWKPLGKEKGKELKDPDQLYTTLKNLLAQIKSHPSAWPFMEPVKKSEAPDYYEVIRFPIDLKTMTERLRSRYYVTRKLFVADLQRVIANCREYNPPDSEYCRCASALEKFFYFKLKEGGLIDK
#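 Free CoA generated was detected with ThioGlo1 (50uM) fluorescence at Ex340nm/Em540nm, read immediately and after 20 min at room temperature. Enzyme, 20 nM in HEPES pH 7.5 buffer, saw compounds 15 min before adding 75uM H3(1-25) peptide and 70uM acetyl-CoA.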
# IMPase Li cell: qHTS Assay for Identifying the Cell-Membrane Permeable IMPase Inhibitors: Potentiation with Lithium; Potency, µM (doses to about 59.4 µM), for the others: at the highest dose activity, negative = IMPase inhibition, hits mostly inhibitors; CHO-M1 cells, IP1 TR-FRET (IP-One), carbachol + lithium; hit rate 0.35% among 210,000;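 note: IP1 builds up when IMPase is blocked and the TR-FRET signal falls; plate controls were basal vehicle for no effect and high inhibitor control for full effect; nearly all actives have a fitted effect of over 50% in size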
#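 Lithium-sensitised IP1 accumulation assay; M1-expressing CHO cells treated 30 min at 37C with compound. Competitive antibody detection by time-resolved FRET followed a 10 min room-temperature lysis step.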
# Epigenetic derep: Quantitative High-Throughput Screen for Regulators of Epigenetic Control; murine LDR cells, GFP reporter derepression, 30 h; Potency, µM (highest dose often 53.9 µM), without a hit: at the top dose GFP activation, most hits filed as activators; hit rate 0.2% among 280,000; note: % of control where 0% means no effect; nearly all actives have a fitted effect of over 60% in size
#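 Derepression of a silenced CMV-GFP reporter in murine LDR cells is scored by enumerating GFP-positive cells with a laser-scanning microplate cytometer after 30 hours of treatment at 37 C.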
# NPSR antag: qHTS Assay for Antagonists of the Neuropeptide S Receptor: cAMP Signal Transduction | hit rate 1% among 220,000 | CHO-NPSR cells, cAMP TR-FRET, antagonist mode | Q6W5P4 | Potency, µM (top dose mostly 38.3 µM), for inactives: at the highest dose activity change, negative = inhibition, most hits filed as inhibitors; note: % is set by controls: 0 for no effect and ±100 for the full control effect; nearly all actives have a fitted effect of over 50% in size
# KDM4E inh: qHTS Assay for Inhibitors of Human Jumonji Domain Containing 2E (JMJD2E); JMJD2E catalytic domain, FDH-coupled NADH fluorescence (FDH is formaldehyde dehydrogenase); Potency, µM (series often up to 57.1 µM), for the others: at the highest dose activity change, negative = inhibition, most hits filed as inhibitors; Lysine-specific demethylase 4E (Homo sapiens), B2RXH2; hit rate 1.6% among 230,000; active = well fitted inhibition curve with a large enough effect, not every such curve was filed as active; inconclusive = small, poorly fitted or top-dose-only effect, or another doubt; inactive = no such curve, though single readings can be large or run the other way;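 note: 0% = wells with enzyme and -100% = buffer wells without enzyme; nearly all actives have a fitted effect of over 50% in size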
# An asterisk follows results filed as active; u = inconclusive; x = no result shown; [ ] = dose if it differs, or a comment. Sampled rows, rich in hits. Any-hit rate of the full collection: about 3.6%. Unless noted, calls come from the whole dose curve; as a rule, active = well fitted curve in the direction sought with a large enough effect; inconclusive = small, poorly fitted or top-dose-only effect, or another doubt; inactive = no such curve, though single readings can be large; an effect the other way counts as inactive or inconclusive. Potency is the fitted concentration of half-maximal effect.
SMILES,Sfp PPTase inh,KAT2A inh,IMPase Li cell,Epigenetic derep,NPSR antag,KDM4E inh
Cc1c(-c2ccccc2)c(=O)oc2c(CN3CCOCC3)c(O)ccc12,x,u,x,0.1%,x,x
COc1cccc(-c2csc(N3CCN(C(=S)Nc4ccc(Cl)cc4)CC3)n2)c1,44.7µM*,u,19.5%[38.3 µM],4.2%,-16.0%[46.1 µM],-5.5%
COc1ccc(N2CSC3=C(C#N)C(c4cccs4)CC(=O)N3C2)cc1 (stereo unspecified),2.24µM*,12.6µM*,12.6µM*,-0.6%,-26.7%[7.67 µM],2.1%
O=C(CSc1n[nH]c(-c2ccccc2Cl)n1)NCCc1ccccc1,x,-5.0%,x,-4.9%,x,x
COc1ccc(NC(=O)c2c(-c3ccc(C)cc3)nnc3ccccc23)cc1Cl,x,-0.4%,x,2.3%,x,x
Cc1cc2c(c(=O)o1)[C@@H](O)[C@H]1O[C@@H]1C2=O,5.5%,x,x,2.0%[10.1 µM],x,x
CC(C)C[C@H](NC(=O)[C@H](CCCCN)NC(=O)CNC(=O)[C@H](CC(C)C)NC(=O)[C@@H](NC(=O)[C@@H]1CSSC[C@H](N)C(=O)N[C@@H](CO)C(=O)N[C@@H](CC(N)=O)C(=O)N[C@@H](CC(C)C)C(=O)N[C@@H](CO)C(=O)N[C@@H]([C@@H](C)O)C(=O)N1)C(C)C)C(=O)N[C@@H](CO)C(=O)N[C@@H](CCC(N)=O)C(=O)N[C@@H](CCC(=O)O)C(=O)N[C@@H](CC(C)C)C(=O)N[C@@H](Cc1cnc[nH]1)C(=O)N[C@@H](CCCCN)C(=O)N[C@@H](CC(C)C)C(=O)N[C@@H](CCC(N)=O)C(=O)N[C@H](C(=O)N[C@@H](Cc1ccc(O)cc1)C(=O)N1CCC[C@H]1C(=O)N[C@@H](CCCNC(=N)N)C(=O)N[C@H](C(=O)N[C@@H](CC(N)=O)C(=O)N[C@H](C(=O)NCC(=O)N[C@@H](CO)C(=O)NCC(=O)N[C@H](C(=O)N1CCC[C@H]1C(N)=O)[C@@H](C)O)[C@@H](C)O)[C@@H](C)O)[C@@H](C)O,-6.3%,50.2%,x,x,x,x
CCOC(=O)c1c(NC(=O)Cc2cccs2)sc(C)c1C,20µM*,-22.2%,31.4%[38.3 µM],-1.0%,-16.6%[46.1 µM],-10.9%
O=C(CCCCCN1CCN(c2ccccc2-c2ccccc2)CC1)NC1CCCc2ccccc21 (stereo unspecified),x,-16.4%,x,x,x,x
CCOC(=O)C1CCCN(C2=NC(=O)/C(=C/c3ccc(OC)cc3OC)S2)C1 (stereo unspecified),44.7µM*,-1.1%,x,x,x,x
COCCn1nnnc1C(c1ccc(O)c(OC)c1)N1CCc2ccccc2C1 (stereo unspecified),14.1µM*,u,16.0%[38.3 µM],0.0%,-2.1%[46.1 µM],-28.6%
CCOC(=O)c1cc(=O)[nH]c2ccccc12,12.1%,-2.3%,0.2%,1.1%,-16.5%,u
COc1cccc(CN2CCN(Cc3cccc(Oc4ccccc4)c3)CC2)c1OC,79.4µM*,-7.4%,x,x,x,x
CC(C)Oc1ccc2c(=O)c3cc(C(=O)O)ccc3oc2c1,8.6%,-2.6%[0.501 µM],18.1%,5.7%,x,u
C/C(=N\NC(=O)c1cc([N+](=O)[O-])cc([N+](=O)[O-])c1)c1ccco1,35.5µM*,-15.8%,-4.4%,0.5%,18.8%,-4.1%
O=C1OCCN1CCNCc1cn(-c2ccc(F)cc2)nc1-c1ccccc1Cl,7.8%,0.0%,17.0%,-0.1%,-0.1%,1.0%
Cc1ccc(C(=O)c2oc3ccccc3c2NC(=O)COc2ccccc2Cl)cc1,x,-2.1%,x,-1.0%,x,x
COc1cc(/C=N/NC(=O)c2cc3ccccc3cc2O)ccc1OCCN1CCCCC1,39.8µM*,-3.8%,19.8%,u,11.5%,1.9%
Cc1ccc(NC(=S)Nc2cccc3cnccc23)c(C)c1,50.1µM*,-9.9%,7.1%,1.3%,3.7%,u
CCOC(=O)c1cccc(NC(=O)CC2C(=O)N(c3ccc(OC)cc3)C(=O)N2C2CCCC2)c1 (stereo unspecified),x,-2.0%,x,15.0%,x,x
N[C@@H](Cc1cc(-c2ccc(Cl)cc2Cl)cc(CP(=O)(O)O)c1O)C(=O)O,u,u,4.1%,-0.1%,x,3.9%
Oc1ccc(-c2n[nH]c(=S)n2-c2ccc3c(c2)OCCO3)cc1,79.4µM*,-6.2%,-2.2%,4.4%,3.6%,u
Cc1ccc(C)c(/C=C/C(=O)c2ccccc(=O)c2O)c1,u,-8.7%,-9.0%,u,12.6µM*,22.4µM*
O=C(NNC(=O)c1cnccn1)c1cccc([N+](=O)[O-])c1,2.51µM*,-11.5%,2.7%,-2.7%,14.9%[46.1 µM],-3.6%
